Results on nine molecules are retold here after PubChem BioAssay (NCI).

Test systems include HCT-15 colon; HT29 colon; SNB-75 CNS; SNB-19 CNS; U251 CNS; PC-3 prostate; SK-MEL-5 melanoma; LOX IMVI melanoma; SK-MEL-28 melanoma; SK-MEL-2 melanoma; EKVX NSCLC; SN12C renal; UO-31 renal; TK-10 renal; ACHN renal; CAKI-1 renal; A498 renal; CCRF-CEM leukemia; MOLT-4 leukemia; UACC-62 melanoma.
Common to all, as to assay: NCI-60 one-dose screen, 48 h (100 = growth as untreated, 0 = no growth, -100 = all killed)
Details in all cases: 10 µM unless noted

Where “and” joins values, the source holds several entries; their conditions need not be identical. Equal values may be shown once. This is part of a sample that, as a whole, favours compounds with a hit. Of some 83,000 tested, about 20% had one in any assay.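 Growth was measured after 48 h exposure to one concentration of compound in 96-well plates. Values under 10 count as active.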 Calls of active or inactive are those of the source.

As to `CC12CCC(CC1)C(C)(C)O2`, the growth was 97.2% (inactive) in the assay on HCT-15 colon; 95.1% (inactive) in the assay on HT29 colon; 74% (inactive) in the assay with SNB-75 CNS; 103% (inactive) in the assay with SNB-19 CNS; 103% (inactive) in the assay on U251 CNS; 99.7% (inactive) with PC-3 prostate. Moreover, the growth in the assay with SK-MEL-5 melanoma is 102% (inactive); with LOX IMVI melanoma, 97.4% (inactive); in the assay with SK-MEL-28 melanoma, 114% (inactive); in the assay on SK-MEL-2 melanoma, 90.7% (inactive); with EKVX NSCLC it was 97.6% (inactive); in the assay on SN12C renal it was 103% (inactive). Further, the growth in the assay on UO-31 renal was 87.4% (inactive); in the assay on TK-10 renal, 93.8% (inactive); with ACHN renal, 104% (inactive); in the assay on CAKI-1 renal it was 91.4% (inactive); in the assay with A498 renal, 92.7% (inactive); in the assay with CCRF-CEM leukemia, 92.4% (inactive). Further, the growth in the assay on MOLT-4 leukemia is 103% (inactive).
For `C=C1C(=O)O[C@H]2[C@H]1CC/C(COC(=O)NC1CCC(O)CC1)=C\CC[C@@]1(C)O[C@@H]21` (some centres undefined), the growth with HCT-15 colon is 92.2% (inactive) and 85.3% (inactive); in the assay with HT29 colon it was 60% (inactive) and 43.7% (inactive); in the assay on SNB-75 CNS it was 71% (inactive) and 71.7% (inactive); with SNB-19 CNS it was 100% (inactive) and 99.5% (inactive); in the assay with U251 CNS, 91.8% (inactive) and 88.3% (inactive); with PC-3 prostate it was 95.5% (inactive) and 90.6% (inactive). Besides, the growth in the assay with LOX IMVI melanoma was 90.3% (inactive) and 86.9% (inactive); in the assay with SK-MEL-2 melanoma it was 91.2% (inactive) and 86.1% (inactive); in the assay on EKVX NSCLC, 72.8% (inactive) and 67.5% (inactive); in the assay with UO-31 renal it was 78.9% (inactive) and 70.1% (inactive); in the assay on TK-10 renal, 75.2% (inactive) and 71.5% (inactive); in the assay with ACHN renal, 54.3% (inactive) and 45% (inactive). Further, the growth in the assay on A498 renal was 105% (inactive) and 101% (inactive); in the assay on CCRF-CEM leukemia, 16.1% (inactive) and 12.7% (inactive); in the assay with MOLT-4 leukemia it was 69.5% (inactive) and 63.2% (inactive).
Regarding `c1ccc2cc(C[n+]3ccn(Cc4ccc5ccccc5n4)c3)ccc2c1`, the growth in the assay on HCT-15 colon was 96.3% (inactive) and 101% (inactive); with HT29 colon, -30.7% (active) and 10.7% (inactive); in the assay with SNB-75 CNS, 18.9% (inactive) and 33.2% (inactive); in the assay on SNB-19 CNS, 13.3% (inactive) and 19.7% (inactive); in the assay with U251 CNS it was 12.4% (inactive) and 23% (inactive); with PC-3 prostate it was 4.09% (active) and 14.7% (inactive). In addition, the growth with SK-MEL-5 melanoma was -87.6% (active) and -67.9% (active); in the assay with LOX IMVI melanoma, -30.6% (active) and 20.1% (inactive); in the assay on SK-MEL-28 melanoma, 8.97% (active) and 41.2% (inactive); in the assay on SK-MEL-2 melanoma, -35.6% (active) and -4.1% (active); in the assay with EKVX NSCLC it was 15.9% (inactive) and 69% (inactive); in the assay with SN12C renal it was 2.29% (active) and 11.9% (inactive). For the same molecule, the growth was 98% (inactive) and 86.4% (inactive) in the assay with UO-31 renal; -27% (active) and 80.5% (inactive) in the assay on TK-10 renal; 86.3% (inactive) and 102% (inactive) with ACHN renal; 96.2% (inactive) with CAKI-1 renal; 49.1% (inactive) and 61.6% (inactive) in the assay with A498 renal; 10.8% (inactive) and 40.5% (inactive) in the assay with CCRF-CEM leukemia. Moreover, the growth with MOLT-4 leukemia is 0.992% (active) and 34% (inactive).
On to `CC(=O)c1ccc2c(c1)N(CCCN1CCN(CCO)CC1)c1ccccc1S2`, for which the growth was 38.2% (inactive) and -17.3% (active) in the assay with HCT-15 colon; 69.1% (inactive) and -22.6% (active) in the assay with HT29 colon; 67% (inactive) and -12.1% (active) in the assay on SNB-75 CNS; 85.7% (inactive) and 20.6% (inactive) with U251 CNS; 69.7% (inactive) and 24.2% (inactive) in the assay with PC-3 prostate; 88.9% (inactive) and -99.1% (active) in the assay on SK-MEL-5 melanoma. Besides, the growth in the assay with UACC-62 melanoma was 95.8% (inactive) and -58.7% (active); in the assay with LOX IMVI melanoma it was 80.1% (inactive) and -85.2% (active); in the assay on SK-MEL-28 melanoma, 77.9% (inactive) and -91.7% (active); in the assay with SK-MEL-2 melanoma it was 2.74% (active) and -42% (active); in the assay on EKVX NSCLC, 83.9% (inactive) and 60.6% (inactive); with SN12C renal it was 99% (inactive) and 53.6% (inactive). Also, the growth with UO-31 renal was 56.9% (inactive) and 2.41% (active); in the assay on TK-10 renal, 86.4% (inactive) and 27.5% (inactive); in the assay with ACHN renal, 95.5% (inactive) and 30.7% (inactive); with CAKI-1 renal it was 77.3% (inactive) and 15.7% (inactive); in the assay on A498 renal, 85.1% (inactive) and 28.6% (inactive); in the assay with CCRF-CEM leukemia, 80.8% (inactive) and 16.2% (inactive). Also, the growth in the assay with MOLT-4 leukemia was 60.4% (inactive) and 4.26% (active).
As to `Cc1ccc(-c2noc(C)n2)cc1`, the growth with HCT-15 colon is 101% (inactive); in the assay on HT29 colon it was 98.3% (inactive); with SNB-75 CNS, 85.9% (inactive); in the assay on SNB-19 CNS it was 105% (inactive); in the assay with PC-3 prostate, 97.9% (inactive); with SK-MEL-5 melanoma it was 99.7% (inactive). Also, the growth with UACC-62 melanoma is 105% (inactive); with LOX IMVI melanoma it was 99.7% (inactive); in the assay with SK-MEL-2 melanoma, 120% (inactive); in the assay with SN12C renal it was 102% (inactive); with UO-31 renal it was 84% (inactive); in the assay on TK-10 renal it was 107% (inactive). The growth in the assay with ACHN renal was 105% (inactive); in the assay on CAKI-1 renal, 94.5% (inactive); in the assay with A498 renal, 80.8% (inactive); in the assay on CCRF-CEM leukemia, 103% (inactive); in the assay on MOLT-4 leukemia it was 90.5% (inactive).
Regarding `CC(O)Cn1cnc2c1c(=O)n(C)c(=O)n2C` (centres undefined), the growth in the assay on HCT-15 colon was 96.4% (inactive); in the assay on HT29 colon it was 109% (inactive); in the assay on SNB-75 CNS, 83.5% (inactive); with SNB-19 CNS it was 104% (inactive); in the assay on U251 CNS it was 81.8% (inactive); in the assay on SK-MEL-5 melanoma, 101% (inactive). Besides, the growth is 100% (inactive) with UACC-62 melanoma; 103% (inactive) in the assay on SK-MEL-28 melanoma; 98.7% (inactive) with SK-MEL-2 melanoma; 100% (inactive) in the assay on EKVX NSCLC; 98.4% (inactive) in the assay with SN12C renal; 88.7% (inactive) in the assay with UO-31 renal. In addition, the growth in the assay with TK-10 renal is 135% (inactive); in the assay with CAKI-1 renal, 99.4% (inactive); in the assay with A498 renal it was 110% (inactive); with MOLT-4 leukemia, 98.3% (inactive).
With `COc1cc2nc(N3CCN(C(=O)C4COc5ccccc5O4)CC3)nc(N)c2cc1OC` (centres undefined), the growth was 108% (inactive) and 97.5% (inactive) and 105% (inactive) in the assay on HCT-15 colon; 71.4% (inactive) and 93.9% (inactive) in the assay with HT29 colon; 71.3% (inactive) and 76.9% (inactive) and 92.7% (inactive) in the assay on SNB-75 CNS; 99.7% (inactive) and 96% (inactive) and 101% (inactive) with SNB-19 CNS; 91.8% (inactive) and 86.8% (inactive) and 99.1% (inactive) in the assay with U251 CNS; 91.7% (inactive) and 93.1% (inactive) and 110% (inactive) in the assay on PC-3 prostate. The growth was 92.2% (inactive) and 86.6% (inactive) and 101% (inactive) with SK-MEL-5 melanoma; 88% (inactive) and 94.2% (inactive) and 98.7% (inactive) in the assay on LOX IMVI melanoma; 99.9% (inactive) and 102% (inactive) and 107% (inactive) with SK-MEL-28 melanoma; 112% (inactive) and 93.8% (inactive) in the assay with SK-MEL-2 melanoma; 97.5% (inactive) with EKVX NSCLC; 88.1% (inactive) and 83% (inactive) and 99.7% (inactive) in the assay with SN12C renal. For the same molecule, the growth was 94.5% (inactive) and 98.7% (inactive) and 85% (inactive) in the assay on UO-31 renal; 86.4% (inactive) and 88.4% (inactive) in the assay with TK-10 renal; 121% (inactive) and 92.4% (inactive) and 98.8% (inactive) in the assay with ACHN renal; 103% (inactive) and 82.2% (inactive) and 87.4% (inactive) in the assay with CAKI-1 renal; 105% (inactive) and 94.2% (inactive) and 101% (inactive) with A498 renal; 74.9% (inactive) and 89.6% (inactive) and 97.8% (inactive) in the assay on CCRF-CEM leukemia. The growth in the assay on MOLT-4 leukemia was 91.1% (inactive) and 66.1% (inactive) and 94.4% (inactive).
For the molecule `CN(C)c1ccc(C(Cc2ccc3ccccc3n2)Cc2ccc3ccccc3n2)cc1`, the growth is 51.1% (inactive) and 78.8% (inactive) in the assay with HCT-15 colon; 0.736% (active) and 59.7% (inactive) in the assay with HT29 colon; 110% (inactive) and 88.5% (inactive) with SNB-75 CNS; 61% (inactive) and 89.3% (inactive) in the assay with SNB-19 CNS; 43.5% (inactive) and 81.2% (inactive) in the assay with U251 CNS; 16% (inactive) and 61.5% (inactive) with PC-3 prostate. In addition, the growth is 19.8% (inactive) and 76.7% (inactive) in the assay on SK-MEL-5 melanoma; 44.5% (inactive) and 73% (inactive) in the assay with UACC-62 melanoma; 70% (inactive) and 88.5% (inactive) with SK-MEL-2 melanoma; 49.2% (inactive) and 72.9% (inactive) with EKVX NSCLC; 48.7% (inactive) and 81.6% (inactive) in the assay with SN12C renal; 2.9% (active) and 56.3% (inactive) with UO-31 renal. Besides, the growth in the assay on TK-10 renal was 74.1% (inactive) and 121% (inactive); in the assay on ACHN renal, 50.5% (inactive) and 89.6% (inactive); in the assay with A498 renal it was 33.7% (inactive) and 59.3% (inactive); in the assay on CCRF-CEM leukemia, 41.7% (inactive) and 67.4% (inactive); in the assay on MOLT-4 leukemia, 11.4% (inactive) and 74.6% (inactive).
`OC(CSc1ccccc1)CN1CCN(c2cccc(Cl)c2)CC1` (centres undefined): the growth with HCT-15 colon is 105% (inactive) and 101% (inactive); in the assay on HT29 colon, 104% (inactive) and 96.5% (inactive); with SNB-75 CNS, 91.7% (inactive) and 102% (inactive); with SNB-19 CNS, 100% (inactive) and 111% (inactive); with U251 CNS, 95% (inactive) and 102% (inactive); in the assay on PC-3 prostate, 92.9% (inactive) and 97.8% (inactive). Further, the growth in the assay on SK-MEL-5 melanoma was 97.4% (inactive) and 96.8% (inactive); with LOX IMVI melanoma, 96.7% (inactive) and 96.3% (inactive); in the assay with SK-MEL-28 melanoma it was 103% (inactive) and 99.1% (inactive); with SK-MEL-2 melanoma it was 98.3% (inactive) and 100% (inactive); in the assay with EKVX NSCLC, 102% (inactive) and 99% (inactive); with SN12C renal, 94.3% (inactive) and 103% (inactive). Further, the growth was 76% (inactive) and 75% (inactive) in the assay with UO-31 renal; 101% (inactive) and 112% (inactive) in the assay on TK-10 renal; 103% (inactive) and 101% (inactive) in the assay on ACHN renal; 116% (inactive) and 89.9% (inactive) with A498 renal; 92.5% (inactive) and 98.1% (inactive) in the assay on CCRF-CEM leukemia; 76.1% (inactive) and 94.9% (inactive) in the assay with MOLT-4 leukemia.
